Screening data as filed in PubChem BioAssay.
FBW7 act = FBW7 E3 ligase activators, primary screen, biochemical, AlphaScreen, human; hit rate 0.13% among 650,000; AlphaScreen FBW7–phospho-cyclin E peptide binding, activator screen; F-box/WD repeat-containing protein 7 (Homo sapiens), Q969H0; normalized activity (activation), % at 26.1 µM; in the data active = normalized activity above about 1.9%;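 also: purified mutant Fbw7 with reduced substrate affinity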
MITF inh = MITF inhibitors, primary screen, biochemical, AlphaScreen, human. Microphthalmia-associated transcription factor (Homo sapiens), O75030. AlphaScreen MITF homodimerization, bead proximity signal. inhibition, % at 2.6 µM. hit rate 0.91% among 650,000. AID 1259374, 2018; in the data active = inhibition above about 50%
Target sequence (O75030 whole entry, looked up): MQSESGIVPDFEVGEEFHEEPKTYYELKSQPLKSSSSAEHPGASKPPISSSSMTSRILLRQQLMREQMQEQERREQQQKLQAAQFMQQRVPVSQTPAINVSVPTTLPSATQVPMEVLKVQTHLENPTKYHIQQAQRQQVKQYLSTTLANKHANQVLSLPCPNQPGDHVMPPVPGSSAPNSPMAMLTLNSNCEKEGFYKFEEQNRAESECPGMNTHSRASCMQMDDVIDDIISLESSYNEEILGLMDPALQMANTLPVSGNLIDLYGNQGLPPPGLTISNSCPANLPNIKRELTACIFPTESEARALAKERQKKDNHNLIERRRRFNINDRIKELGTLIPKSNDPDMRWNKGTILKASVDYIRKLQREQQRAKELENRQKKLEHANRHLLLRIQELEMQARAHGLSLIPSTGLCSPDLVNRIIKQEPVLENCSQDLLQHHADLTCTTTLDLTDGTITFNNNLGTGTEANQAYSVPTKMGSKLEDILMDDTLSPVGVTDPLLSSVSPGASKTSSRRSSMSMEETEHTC
TEAD-YAP block = TEAD-YAP interaction inhibition, primary screen, TEAD-YAP interaction inhibitor project, luminescence, HEK-TIYL cells. inhibition, % at 9.12 µM. hit rate 1.4% among 640,000. TEAD-Gal4/YAP UAS-luciferase luminescence. AID 1259422, 2018; in the data active = inhibition above about 32%
GPR151 ag = activators of human GPR151, primary screen, cell-based, PathHunter beta-arrestin, luminescence; G-protein coupled receptor 151 (Homo sapiens), Q8TDV0; activation, % at 11.2 µM; hit rate 1% among 650,000; AID 1508602, 2020; PathHunter beta-arrestin GPR151 cells; in the data active = activation above about 4.9%
MITF inh conf = MITF inhibitors, retest of hits, confirmation, biochemical, AlphaScreen, triplicate | shares compounds with MITF inh | AlphaScreen MITF homodimerization, biotin/His-MITF beads | inhibition, % at 2.6 µM | hit rate 16% among 4,700;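 active = inhibition above a cutoff derived from the DMSO control wells, cut at about 28% in these data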;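 also: inhibitors lower the bead chemiluminescence by keeping MITF from dimerizing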
AS interf DR = AlphaScreen optical interference compounds, dose response, counter-screen, biochemical, HTS. shares compounds with MITF inh. AlphaScreen optical interference counterscreen, cell-free. IC50, µM. hit rate 6% among 480; call rule not given here
AlphaScreen intf2 = AlphaScreen optical interference compounds, counter-screen for MITF inhibitor project, biochemical, triplicate | shares compounds with MITF inh | hit rate 7.6% among 4,700 | inhibition, % at 2.6 µM | LysRS AlphaScreen counterscreen, signal interference;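 active = inhibition above a cutoff derived from the DMSO control wells, cut at about 30% in these data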
Of the large screens only hits and unclear results are named; the others gave an inactive call (follow-up assays come after a bar, where shown); ! = a repeat was not active. Hits are enriched below; roughly 3.4% of the tested compounds scored in any of these assays.

O=C(Nn1c(-c2ccc(F)cc2)nc2ccccc2c1=O)c1ccncc1	none
CC(C)(c1ccccc1)c1ccc(OCC(O)CNC2CCS(=O)(=O)C2)cc1 (stereo not drawn)	MITF inh 77 | MITF inh conf inactive | AlphaScreen intf2 inactive
O=S(=O)(c1ccc(F)cc1)N1CCN(Cc2cccc3ccccc23)CC1	MITF inh 82 | MITF inh conf inactive | AlphaScreen intf2 inactive
O=[N+]([O-])c1cc(CN2CCCCC2)c2cccnc2c1O	MITF inh 112 | MITF inh conf 106 | AlphaScreen intf2 100
CC(C(=O)N1c2ccccc2CC1C)N1CCN(S(=O)(=O)c2ccccc2F)CC1 (stereo not drawn)	MITF inh 75 | MITF inh conf inactive | AlphaScreen intf2 inactive
CC1CN(CCOc2ccc(F)cc2)CC(C)O1 (stereo not drawn)	MITF inh 52.9 | MITF inh conf inactive | AlphaScreen intf2 inactive
O=C(COC(=O)CN1C(=O)CCC1=O)Nc1nnc(-c2ccccc2)s1	none
CCC(=O)c1ccc2c(c1)OCCO2	none
CCn1c(-c2cccc(Cl)c2)n[nH]c1=S	none
COc1cc(CN2CCN(Cc3ccccc3Cl)CC2)c([N+](=O)[O-])cc1OC	MITF inh 82 | MITF inh conf inactive | AlphaScreen intf2 inactive
OCC1CCCN(c2nc(CN3CCOCC3)nc3sc4c(c23)CCCC4)C1 (stereo not drawn)	none
COc1cccc(CN2CCC(N3CC(C)OC(C)C3)CC2)c1OC (stereo not drawn)	MITF inh 87 | MITF inh conf inactive | AlphaScreen intf2 inactive
CCc1cc(OCCN2CCNCC2)ccc1Cl	none
CC1CCN(CC(=O)Nc2ccc(N3CCCCCC3)cc2)CC1	MITF inh 52 | MITF inh conf inactive | AlphaScreen intf2 33
CC(C)NC(=O)c1cccc2nc3ccccc3nc12	none
O=C(NC1CCCC1)C1N(CCc2ccccc2)C(=O)C2C(c3ccccc3)C3C=CC21O3 (stereo not drawn)	none
COCCNC(=O)c1nn(-c2ccc(OC)cc2)c(=O)c2c1c1ccccc1n2C	none
Cc1cccc(NC(=O)/C=C/c2ccccc2)c1N1CCC2(CC1)OCCO2	none
CCOC(=O)CNC(=O)OCc1ccccc1	none
NCC1OC(=O)C(Oc2ccccc2)=C1Br (stereo not drawn)	MITF inh 59 | MITF inh conf 77 | AS interf DR inactive | AlphaScreen intf2 inactive
N#C/C(=C/Nc1ccccc1F)c1nc(-c2ccc([N+](=O)[O-])cc2)cs1	MITF inh 67.5 | MITF inh conf inactive | AlphaScreen intf2 inactive
CCOc1nc2cccc(C(=O)OC(C)OC(=O)OC3CCCCC3)c2n1Cc1ccc(-c2ccccc2-c2nn[nH]n2)cc1 (stereo not drawn)	none
Cc1ccc(C(C)(C)C)c(OCCNCCN)c1	MITF inh 79.8 | MITF inh conf inactive | AlphaScreen intf2 inactive
Fc1ccccc1CN1CCN(C2CCCCC2)CC1	MITF inh 61.3 | MITF inh conf inactive | AlphaScreen intf2 inactive
CCOC(=O)N1CCN(S(=O)(=O)c2ccc(C(=O)Nc3ccc(-c4nc5ccc(C)cc5s4)cc3)cc2)CC1	MITF inh 53.3 | MITF inh conf inactive | AlphaScreen intf2 inactive
CN(C)CCOc1cccc(C(F)(F)F)c1	MITF inh 87.8 | MITF inh conf inactive | AlphaScreen intf2 inactive
O=C(O)CCc1nn2c3ccccc3n(CCN3CCCCC3)c2nc1=O	none
Cc1cccc(NCc2ccc(O)c3ncccc23)n1	MITF inh 74 | MITF inh conf 53 | AlphaScreen intf2 91
Cc1c(Cl)cccc1NC(=O)CC(NCc1ccccn1)C(=O)O (stereo not drawn)	MITF inh 90 | MITF inh conf 62 | AlphaScreen intf2 100
CN(C)c1ccc(/C=C/CN2CCc3nnc(CCNC(=O)c4ccco4)n3CC2)cc1	none
Cc1cc(C(=O)N2CCCc3ccccc32)on1	none
O=C(/C=C/c1ccco1)NCC(=O)N/N=C/c1ccc(C(=O)O)cc1	MITF inh 51.2 | MITF inh conf 45.1 | AS interf DR inactive | AlphaScreen intf2 inactive
Cc1cccc(C(=O)Nc2sccc2C#N)c1	none
O=C(Nc1nnc(-c2ccc(Cl)cc2)o1)c1cccc(C(F)(F)F)c1	none (no result: FBW7 act, MITF inh, TEAD-YAP block)
N#CCCN(CCC#N)C(=O)Cc1ccc(F)cc1	none
CC1=NN(c2ccccc2)C(=O)C1C(c1ccccc1[N+](=O)[O-])C(C#N)C#N (stereo not drawn)	MITF inh 52 | MITF inh conf inactive | AlphaScreen intf2 inactive
Clc1cccc(CN2CCN(Cc3cccnc3)CC2)c1	MITF inh 85 | MITF inh conf inactive | AlphaScreen intf2 inactive
Ic1cccc(-c2nc(-c3ccccn3)no2)c1	none
NCCCNc1c2c(nc3cc(-c4cccc(F)c4)nn13)CCC2	none
CN(Cc1ccccc1)C1CCN(Cc2ccccc2[N+](=O)[O-])CC1	MITF inh 59 | MITF inh conf inactive | AlphaScreen intf2 inactive
Cc1ccccc1NCc1ccc(O)c2ncccc12	MITF inh 68 | MITF inh conf 62 | AlphaScreen intf2 97
CCCCn1c(CNC(=O)c2ccc([N+](=O)[O-])cc2)nnc1SC(C)C(=O)Nc1sc2c(c1C(=O)OCC)CCC2 (stereo not drawn)	none
CC1CCN(C2CCN(Cc3ccccc3F)CC2)CC1	MITF inh 63.5 | MITF inh conf inactive | AlphaScreen intf2 inactive
O=[N+]([O-])c1ccccc1OCCCCN1CCNCC1	MITF inh 67 | MITF inh conf inactive | AlphaScreen intf2 inactive
O=C(NCCC1=CCCCC1)NC1(C(F)(F)F)Oc2ccccc2O1	none
FC(F)(F)c1ccccc1CN1CCN(Cc2ccncc2)CC1	MITF inh 71.1 | MITF inh conf inactive | AlphaScreen intf2 inactive
CCOC(=O)c1sc2nc(CC(=O)OC)nc(Nc3ccc(F)cc3F)c2c1C	none
CCOc1ccccc1/C=C1\N=C(c2ccccc2)OC1=O	none
CC(=O)COc1ccc(S(=O)(=O)N2CCOCC2)cc1Cl	none
Cc1cccc(OCCCCNCCO)c1C	none
CC(NC(=O)CN(C)CC(=O)Nc1ccccc1Br)c1ccccc1 (stereo not drawn)	MITF inh 66 | MITF inh conf inactive | AlphaScreen intf2 inactive
Cc1ccc(C)c(OCCCCNCCO)c1C	MITF inh 55.5 | MITF inh conf inactive | AlphaScreen intf2 inactive
Cc1cc(N2CCNCC2)n2c(n1)nc1ccccc12	none
CC(C)CCN1CCNC(=O)C1CC(=O)N1CCC(CN2CCOCC2)CC1 (stereo not drawn)	none
O=C(/C=C/c1ccc(-c2cccc(C(F)(F)F)c2)o1)c1ccco1	MITF inh 77.9 | MITF inh conf 69.9 | AS interf DR inactive | AlphaScreen intf2 inactive
O=[N+]([O-])c1ccccc1CN1CCN(CCO)CC1	MITF inh 77 | MITF inh conf inactive | AlphaScreen intf2 inactive
